From PubChem BioAssay
bCat KO growth – primary screen for growth suppressors in beta-catenin knockout HCT116 cells (colon tumor, human); viability, % at 10 µM; actives 1.5% (n = 140,000); HCT116 beta-catenin knockout viability, CellTiter-Glo, 60 h; active compounds read low; AID 818, 2007;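 active means viability at or under a set limit, the compound median less 4 SD, cut at about 6% in these data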;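 further: 0% = Hyamine 1622 control at 20 µM and 100% = untreated cell control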
INS promoter inh – inhibitors of insulin promoter-driven GFP, primary screen, imaging, TRM-6 cells (human fetal islet line), eGFP reporter, cell count. reporter expression induced with tamoxifen. inhibition, % at 2 µM. actives 0.9% (n = 130,000). AID 1273, 2008;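 active means inhibition above the mean plus 3 SD, with well images judged a real hit on visual review, cut at about 60% in these data, passing the limit was not always enough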
L major viab – Leishmania major promastigote growth inhibition, primary screen; Leishmania major promastigotes, resazurin fluorescence viability; inhibition, % at 10 µM; actives 9% (n = 200,000); AID 1063, 2008; in the data active means inhibition above about 50%;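 further: promastigotes grown with compound for 44 hours at 28 °C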
p97 inhibitor – inhibitors of human p97 ATPase, primary screen, biochemical; Transitional endoplasmic reticulum ATPase (Homo sapiens), P55072; inhibition, % at 8 µM; AID 1481, 2009; recombinant p97 ATPase, Kinase-Glo ATP luminescence, 3 h; actives 0.42% (n = 220,000); in the data active means inhibition above about 15%;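 further: 0% = DMSO vehicle and 100% = wells lacking enzyme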
ROMK mod – ROMK potassium channel modulators, primary screen, cell-based, thallium flux, MLSMR library; Tet-inducible ROMK, thallium flux fluorescence; actives lie on both sides; actives 2% (n = 130,000); B-score at 10 µM; ATP-sensitive inward rectifier potassium channel 1 (Homo sapiens), P48048;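 active means signal ratio slope over the read window, or its plate-corrected B-score, at least 3 SD from the plate mean, either direction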;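 further: B-score of the F/F0 ratio slope over 7 to 12 s after thallium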
Target sequence (P48048 whole entry, looked up): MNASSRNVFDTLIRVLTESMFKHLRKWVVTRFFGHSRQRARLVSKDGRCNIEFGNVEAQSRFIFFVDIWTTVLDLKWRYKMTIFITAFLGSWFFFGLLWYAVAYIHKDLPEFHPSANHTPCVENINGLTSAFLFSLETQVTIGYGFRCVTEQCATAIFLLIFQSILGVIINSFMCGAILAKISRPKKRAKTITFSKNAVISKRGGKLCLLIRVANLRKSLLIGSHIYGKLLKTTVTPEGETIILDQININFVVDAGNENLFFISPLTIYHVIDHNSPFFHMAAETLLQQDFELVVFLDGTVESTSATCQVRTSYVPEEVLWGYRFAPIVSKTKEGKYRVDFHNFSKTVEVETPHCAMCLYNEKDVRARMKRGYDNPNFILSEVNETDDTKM
HCT116 PTEN-null – growth suppression of PTEN-null HCT116, primary screen, cell-based, CellTiter-Glo | HCT116 PTEN-null viability, 60 h; active compounds read low | actives 1.2% (n = 140,000) | viability, % at 10 µM;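 active means viability at or below a set limit, 4 SD under the median of all tested compounds, cut at about 3.7% in these data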;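 further: PTEN knockout HCT116 line with beta catenin targeted HCT116 as companion control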
The depositor's hits bear a star; · = no result given. Rows were chosen to be rich in hits. Some 10% of all compounds tested hit in one or more screens of this group.

SMILES | bCat KO growth | INS promoter inh | L major viab | p97 inhibitor | ROMK mod | HCT116 PTEN-null
NNC(=O)C(Cc1ccccc1)NC(=O)OCc1ccccc1 (stereo unspecified) | · | 35 | -7 | -9 | 0.017 | ·
Cc1ccc(CNC(=O)COc2ccccc2-c2ccccc2)cc1 | 85 | -33 | 70* | -2 | -0.53 | 86
CCCC[n+]1ccn(-c2nc3ccccc3nc2[N-]S(=O)(=O)c2ccccc2)c1 | 103 | -36 | 54* | -6 | 0.5 | 116
Cc1cccc(S(=O)(=O)Nc2nc3ccccc3nc2NCc2ccco2)c1 | 87 | -25 | -1 | 2 | · | 85
OCC1C2c3ccccc3C(c3ccccc32)C1CO (stereo unspecified) | · | · | · | 3 | · | ·
Clc1ccc2nc(C3CCN(Cc4nnnn4C4CCCCC4)CC3)[nH]c2c1 | 27 | -14 | 19 | -5 | -2.2 | 30
Cc1cc(=O)[nH]c(SCC(=O)N(CCC#N)c2ccccc2)c1C#N | · | · | -9 | 1 | 0.18 | ·
COc1ccc2nc(N3CCCC(C(=O)NCCCN4CCN(C)CC4)C3)sc2c1 (stereo unspecified) | 106 | -60 | 64* | 1 | 0.3 | 105
c1ccc(COc2cccc(CNCc3cccs3)c2)cc1 | 98 | · | 98* | -1 | · | 99
CN1/C(=C\C=N\NC(=O)c2ccc(O)cc2)C(C)(C)c2ccccc21 | 31 | -34 | 86* | 5 | 0.23 | 36
CCOc1cc(C(c2c(C)[nH][nH]c2=O)c2c(C)[nH][nH]c2=O)ccc1OCc1ccc([N+](=O)[O-])cc1 | 73 | · | 100* | 4 | 0.52 | 67
COC(=O)c1sccc1-n1cccc1C(=O)NCc1ccccc1 | 100 | 9 | 19 | 0 | · | 102
Cc1ccc(C(=O)COC(=O)c2cccc(NC(=O)c3ccc([N+](=O)[O-])cc3[N+](=O)[O-])c2)cc1 | 95 | 27 | 92* | 2 | · | 82
O=[N+]([O-])c1ccc(NCCNS(=O)(=O)c2ccccc2)c(C(F)(F)F)c1 | 83 | -29 | 79* | -3 | · | 78
[2H]c1c([2H])c([2H])c(-c2nc(N3CCCCCC3)sc2C(=O)c2ccccc2)c([2H])c1[2H] | 85 | · | 12 | -3 | · | 84
Cc1nc(SCc2ccccc2)c([N+](=O)[O-])[nH]1 | 102 | 35 | 54* | 2 | · | 98
Cc1c2cc(O)c(=O)cc-2oc2cc(O)c(O)cc12 | 80 | 8 | -6 | 29* | · | 76
CN(C)NC(=S)NC1CC2CCC1C2 (stereo unspecified) | · | · | · | -1 | 0.68 | ·
COc1ccccc1-n1c(=O)oc2ccc(Cl)cc2c1=O | 1.2* | 14 | 0 | -4 | · | 1.9*
CCNCc1cc(Br)c(OCC(=O)Nc2ccccc2)c(OC)c1 | 86 | -7 | 101* | 3 | · | 88
Cc1ccc2c(c1)Sc1ccccc1CC2=O | 89 | 19 | -1 | 3 | · | 89
COc1ccc(Oc2nc(-c3ccccn3)ncc2OC)cc1 | · | -22 | 16 | 13 | -0.33 | ·
O=C(COc1cc(F)ccc1[N+](=O)[O-])NCCCc1ccccc1 | · | · | 0 | -2 | -0.31 | ·
Fc1ccc(-n2cc(-c3ccccc3)[n+]3c2SCC3)cc1 | · | · | 3 | 3 | · | ·
O=C(c1cccs1)N1CCN(C2CCCCC2)CC1 | 91 | -22 | 83* | -4 | · | 100
SMILES | bCat KO growth | INS promoter inh | L major viab | p97 inhibitor | ROMK mod | HCT116 PTEN-null
Cc1ccc(C2CC(=O)C=C(Nc3ccc(Cl)cc3)C2)cc1 (stereo unspecified) | 77 | -15 | 6 | 0 | -0.0082 | 73
CCOC(=O)c1[nH]c2ccc(OC)cc2c1NS(=O)(=O)c1ccc(OC)cc1OC | 95 | 33 | 13 | -1 | · | 92
COc1ccc(Cl)cc1N(CC(=O)Nc1ccc2c(c1)OCO2)S(C)(=O)=O | 94 | · | 13 | 3 | -1.2 | 86
CC(C)CN1CCC(C(=O)NCC2CCCO2)CC1 (stereo unspecified) | 85 | 17 | -4 | -1 | · | 93
COCCN(CCOC)C(=O)c1sc2nc(-c3ccccc3)cn2c1C | 91 | -73 | -5 | 7 | · | 105
COc1cc(/C=N/n2nnnc2N)cc(OC)c1OC | · | · | · | 7 | · | ·
Cc1ccc(C(=O)NCc2ccccn2)o1 | 97 | 20 | -4 | 2 | 0.23 | 93
COCCn1c(C)cc(C(=O)COC(=O)c2ccc[nH]c2=O)c1C | 84 | 1 | 57* | 1 | 0.92 | 94
C/C(=N\O)C(=O)NCCCn1ccnc1 | 94 | · | -4 | -1 | 2.1* | 97
O=C(c1ccco1)N1CCN(C(c2cccs2)c2nnnn2C2CCCC2)CC1 (stereo unspecified) | 84 | -11 | 40 | -1 | · | 87
CCOC(=O)c1cnc2c(N=Nc3ccccc3)c(N)nn2c1N | 86 | · | 68* | -4 | 1.3 | 95
CC1CN(CCOc2ccccc2-c2ccccc2)CC(C)O1 (stereo unspecified) | 74 | -7 | 7 | 2 | -0.29 | 82
CCCSc1cc(NCCOC(C)=O)c([N+](=O)[O-])c2nonc12 | 91 | 5 | 67* | 0 | -0.36 | 89
Cc1ccc(Cn2ccc(NC(=O)c3nc4ncccn4n3)n2)cc1 | 106 | 51 | 51* | 0 | · | 95
CC(C(=O)Nc1ccccc1C(=O)N1CCOCC1)N(c1ccccc1)S(C)(=O)=O (stereo unspecified) | 90 | -289 | -4 | -6 | 0.44 | 91
COc1cc(/C=N/NC(=O)c2cccnc2)ccc1OCC(=O)Nc1c(C)cc(C)cc1C | 98 | 11 | 54* | -1 | 0.34 | 86
Cc1oc(-c2ccc(Cl)cc2)nc1CS(=O)CC(=O)NCCCN(C)C1CCCCC1 (stereo unspecified) | 78 | 0 | 100* | 5 | -1.6 | 61
CC1=NOC(=O)/C1=C\c1ccc(-c2cccc(Cl)c2)o1 | 1.1* | 6 | 97* | 1 | · | 3.7*
Cc1ccc(S(=O)(=O)c2nc(NCCN(C)C)sc2Cl)cc1 | 88 | -31 | 89* | -7 | · | 88
O=C(CCC1CCCC1)NCCCN1CCOCC1 | 91 | 21 | 67* | 3 | · | 101
COc1c(C)cc(Br)cc1C(=O)Nc1ccc(Cc2ccncc2)cc1 | · | · | 96* | 2 | -0.31 | ·
COCC(C)n1c(SCC(=O)N2CCc3ccccc3C2)nc2ccccc2c1=O (stereo unspecified) | 74 | -21 | 91* | -3 | -0.17 | 79
O=C1CCCC2=C1C(c1cccs1)n1nc(SCc3ccccc3F)nc1N2 (stereo unspecified) | 73 | -50 | 91* | 2 | · | 66
Cc1nn(-c2ccccc2)c(N2CCCC2)c1/C=N/NC(=S)Nc1ccccc1F | 49 | · | 10 | 4 | · | 36
CC(C)c1ccc(NC(=O)NC2CCN(CC(=O)Nc3cccc4ccccc34)CC2)cc1 | 57 | 5 | 58* | -1 | -0.53 | 58
Cc1cc(/C=C(\C#N)C(=O)NCc2ccco2)c(C)n1-c1cccnc1 | · | · | · | 2 | · | ·
CCN(CC)S(=O)(=O)c1cc(C(=O)OCC(=O)Nc2ccc(-c3nc4ccc(C)cc4s3)cc2)ccc1F | 24 | -17 | -7 | 2 | 0.4 | 26
